Assay outcomes: PubChem BioAssay, National Center for Advancing Translational Sciences (NCATS)
Compounds with a hit are over-represented: about 11% of the library has one in this group of screens.
IMPase Li cell: qHTS Assay for Identifying the Cell-Membrane Permeable IMPase Inhibitors: Potentiation with Lithium. CHO-M1 cells, IP1 TR-FRET (IP-One), carbachol + lithium. Potency, µM (top dose mostly 59.4 µM), actives largely listed as inhibitors. 210,000 tested, 0.35% active; active = well fitted inhibition curve with a large enough effect; inconclusive = small, poorly fitted or top-dose-only effect; inactive = no such curve, though single readings can be large or run the other way;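 also: IP1 builds up when IMPase is blocked and the TR-FRET signal falls; nearly all actives have a fitted effect of over 50% in size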
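Lithium-sensitised IP1 accumulation assay; M1-expressing CHO cells treated 30 min at 37C with compound. Competitive antibody detection by time-resolved FRET followed a 10 min room-temperature lysis step.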
PNC assembly inh: High Content Assay for Compounds that inhibit the Assembly of the Perinucleolar Compartment | PC3M PTB-GFP, PNC prevalence imaging, 16 h; hits give low values | activity change (PNC), negative = inhibition, % at 10 µM | 140,000 tested, 3.1% active | AID 2417, 2010;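 active = readout at or below -70, meaning at least 70% loss of cells showing the perinucleolar compartment, a nuclear body marking cancer cells; inconclusive = readout between -30 and a set limit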
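Read-out is percentage of cells bearing a perinucleolar compartment, from automated 20x imaging of fixed, Hoechst-stained PC3M PTB-GFP cells. Cells were seeded 4 h, then exposed 16 h to compound (23 nl of library stock) in duplicate plates.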
IMPase inh: qHTS Assay for Identifying the Cell-Membrane Permeable IMPase Inhibitors; Inositol monophosphatase 1 (Rattus norvegicus), P97697; CHO-M1 cells, IP1 accumulation, HTRF TR-FRET ratio; inhibition (IP1 accumulation), % at 46.1 µM; 120,000 tested, under 10 active; AID 901, 2007; active = well fitted curve in the direction sought with a large enough effect in the signal ratio, not every such curve was filed as active; inconclusive = small, poorly fitted or top-dose-only effect, or a change in a side signal; inactive = no such curve, though single readings can be large or run the other way; the % refers to the signal ratio;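 also: cells stimulated with carbachol in lithium chloride buffer; higher means more IMPase inhibition seen as more IP1 and lower FRET ratio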
Target sequence (P97697 whole entry, looked up): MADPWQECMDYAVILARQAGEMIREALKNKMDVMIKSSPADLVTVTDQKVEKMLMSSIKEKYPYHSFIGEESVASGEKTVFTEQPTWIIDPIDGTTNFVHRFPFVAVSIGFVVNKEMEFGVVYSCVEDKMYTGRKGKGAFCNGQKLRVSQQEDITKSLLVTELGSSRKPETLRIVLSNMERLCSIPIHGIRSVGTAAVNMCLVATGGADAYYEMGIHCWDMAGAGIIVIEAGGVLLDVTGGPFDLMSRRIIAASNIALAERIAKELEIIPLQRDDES
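Measured: the HTRF emission ratio (665/620 nm) plus the 620 nm donor channel, each fitted to the Hill equation to give AC50. Cells were CHO-M1 given compounds up to 46 uM and a 30 min carbachol stimulation at 37C.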
HPGD inh: qHTS Assay for Inhibitors of HPGD (15-Hydroxyprostaglandin Dehydrogenase); 15-hydroxyprostaglandin dehydrogenase [NAD(+)] (Homo sapiens), P15428; AID 894, 2007; 150,000 tested, 4.3% active; Potency, µM, hits mostly inhibitors; purified HPGD, NADH fluorescence kinetic, PGE2 substrate
Target sequence (P15428 whole entry, looked up): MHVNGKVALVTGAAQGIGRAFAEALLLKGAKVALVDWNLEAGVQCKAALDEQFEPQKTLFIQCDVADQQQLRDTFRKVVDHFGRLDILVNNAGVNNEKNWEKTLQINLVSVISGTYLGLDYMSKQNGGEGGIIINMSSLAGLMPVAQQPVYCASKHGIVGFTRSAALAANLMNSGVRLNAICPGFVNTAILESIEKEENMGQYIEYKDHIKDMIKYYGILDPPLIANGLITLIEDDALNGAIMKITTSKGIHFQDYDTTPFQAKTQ
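20 nM HPGD preincubated 15 min at room temperature with compound in 50 mM Tris-HCl pH 8, 0.01% Tween 20. Started with 1 mM NAD+ and 30 uM prostaglandin E2; NADH fluorescence (360/450 nm) read 5 times over 30-s intervals, last minus first.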
ALDH1A1 block: qHTS Assay for Inhibitors of Aldehyde Dehydrogenase 1 (ALDH1A1) | Aldehyde dehydrogenase 1A1 (Homo sapiens), P00352 | Purified ALDH1A1, NADH fluorescence, propionaldehyde substrate | Potency, µM (top dose mostly 75.3 µM), actives largely listed as inhibitors | 220,000 tested, 7.3% active | AID 1030, 2008
Hits are given with their value; i = inactive; ? = inconclusive; nt = no result given; [ ] = another dose, or the depositor's remark. Unless noted, calls follow the shape of the dose curve; as a rule, active = well fitted inhibition curve with a large enough effect (not every such curve was filed as active); inconclusive = small, poorly fitted or top-dose-only effect, or another doubt; inactive = no such curve, though single readings can be large or run the other way.

SMILES	IMPase Li cell	PNC assembly inh	IMPase inh	HPGD inh	ALDH1A1 block
CCOC(=O)c1cc2c(=O)n3cccc(C)c3nc2n(Cc2ccccc2Cl)c1=N	i	i	i	?	?
[O-][n+]1onc2c1CCC(=N/O)/C2=N\Nc1ccccc1	nt	nt	nt	nt	3.5µM
COc1ccc(-c2nc3cnc(Nc4cccc(OC)c4)nc3n(C[C@H]3CCCO3)c2=O)cc1	i	nt	nt	nt	i
Cc1cccc(NC(=O)/C=C/c2cccs2)n1	i	i	i	28.2µM	?
COc1ccc(Cl)cc1NC(=O)CNCC(c1ccccc1)N(C)C (configuration not stated)	i	nt	nt	nt	?
COc1ccc(OC)c(-c2csc(NC(=O)Cc3cccs3)n2)c1	i	nt	nt	nt	i
O=C(CN1C(=O)C2C3C=CC(C3)C2C1=O)OCC(=O)c1ccccc1 (configuration not stated)	i	i	nt	25.1µM	i
O=C1C(CCCNC(=S)NCc2ccccc2)NC(=S)N1Cc1ccccc1 (configuration not stated)	i	i	nt	?	32µM
Cc1ccc(N=Cc2nc(-c3ccco3)oc2O)cc1	i	i	i	i	?
COc1ccc(CN=C(Nc2ccccc2)SC2CC(=O)NC2=O)cc1 (configuration not stated)	i	nt	nt	nt	i
NCCC[C@@H](CC(=O)N[C@@H]1CCCC[C@H]1C(=O)N[C@H](CC(=O)N[C@@H](CCC(=O)O)CC(=O)O)Cc1ccccc1)NC(=O)C[C@H](Cc1ccccc1)NC(=O)[C@@H]1CNCC[C@H]1N	i	nt	nt	i	i
Cc1cccc(NC(=O)CSc2nnc(CNC(=O)c3c(F)cccc3Cl)o2)c1C	nt	nt	i	nt	nt
CCC(O)CNC(=O)NC(=C(Cl)Cl)c1ccc(C)c(F)c1 (configuration not stated)	i	i	i	i	3.5µM
Cc1ccc(N2CC(c3nnc(Cc4ccc(F)cc4Cl)o3)CC2=O)cc1 (configuration not stated)	nt	nt	i	nt	nt
CC(CCc1ccccc1)NC(=O)C1CCN(C(=O)c2sccc2-n2cccc2)CC1 (configuration not stated)	i	i	i	i	0.35µM
N#Cc1cc(Oc2cccnc2)c(Oc2cccnc2)cc1C#N	i	-111.3	?	i	i
O=S(=O)(/N=C(\Sc1ccc(Cl)cc1)c1ccccc1)c1ccccc1	i	i	i	20µM	i
CCN(CC)C(=O)c1sc(NC(=O)c2nc3ncccn3n2)c(C(=O)OC)c1C	nt	nt	i	nt	nt
O=C(COc1cccc2ccccc12)NNC(=O)c1cccs1	i	i	i	i	i
O=C(O)[C@@H]1CCCN1Cc1c[nH]c2ccccc12	i	nt	nt	i	i[13.5 µM]
CS(=O)(=O)N1CCC2(CCN(C(c3ccccc3)c3ccccc3)CC2)CC1	i	nt	nt	i	i
CCOc1ccc(C(NC(=O)/C=C/c2ccco2)c2ccc(OC)c(OC)c2)cc1 (configuration not stated)	i	i	i	i	?
O=C1[C@H]2[C@H]3[C@H](O)[C@H](O)C/C(=N/OC[C@@H](O)COCc4ccco4)[C@H]3CC[C@@H]2C(=O)N1Cc1ccccc1	nt	nt	nt	nt	i[13.5 µM]
CC(=O)Nc1ccc(NC(=S)NC(=O)c2ccc([N+](=O)[O-])cc2)cc1	i	i	nt	i	i
CCOC(=O)CSc1nnc(CSc2nc3ccccc3s2)n1C	i	-97	i	i	?
SMILES	IMPase Li cell	PNC assembly inh	IMPase inh	HPGD inh	ALDH1A1 block
Cc1cc(C(=O)Cn2nnc3ccccc3c2=O)c(C)n1-c1ccccc1F	i	-87	i	?	?
COc1cc(/C=N/NS(=O)(=O)c2ccc(C)c([N+](=O)[O-])c2)ccc1O	i	nt	nt	nt	12.6µM
O=C(COC(=O)c1ccc(Br)o1)Nc1ccc(S(=O)(=O)N2CCCC2)cc1	i	-80	i	i	?
Cc1cc(OC(C)C(=O)Nc2c(C(=O)c3ccc(F)cc3)oc3ccccc23)ccc1Cl (configuration not stated)	nt	nt	i	nt	nt
CCc1nc2c(sc3nc4c(cc32)COC(C)(C)C4)c(=O)n1CCN(CC)CC	i	nt	nt	nt	10µM
O=C(CC1CCCCC1)NCC1CCCO1 (configuration not stated)	i	i	i	14.1µM	i
COc1ccc(C2=NN3C(=O)c4c(ccc(OC)c4OC)C3C2)cc1 (configuration not stated)	i	i	i[1.84 µM]	i	?
CCCCN(Cc1ccccc1)C(=O)C1CCCN(S(=O)(=O)c2cnc[nH]2)C1 (configuration not stated)	i	i	i	i	14µM
COc1ccccc1NC(=O)CN1C(=O)c2cccc3cccc1c23	nt	nt	i	nt	nt
CC1(C)CC(=O)C(C=NCCN2CCNC2=O)=C(O)C1	i	i	nt	i	20µM
COc1ccccc1C(OC(=O)c1cccs1)C(=O)NCc1ccco1 (configuration not stated)	i	?	i	i	25µM
O=C(O)C12CC3CC(C1)CC(n1ncc(NCc4ccccc4)c(Cl)c1=O)(C3)C2	i	nt	nt	nt	?
CC(C)C[C@@H](CC(=O)N[C@@H](CCCN)CC(=O)N[C@@H]1CCCC[C@H]1C(=O)N[C@H](CC(=O)N[C@@H](CCC(=O)O)CC(=O)O)Cc1ccccc1)NC(=O)[C@@H]1CCCC[C@H]1N	i	nt	nt	i	i
O=C(O)CCCNc1ccc(S(=O)(=O)N2CCCCC2)cc1	i	nt	nt	nt	i
COc1cccc(C(=O)c2c[nH]c(C(=O)NCc3cccnc3)c2)c1	i	nt	nt	nt	i
CCn1c(CNc2ccc(F)cc2)nnc1SCC(=O)Nc1ccc(OC)cc1OC	nt	?	i	nt	14µM
COc1c(C)cc(C(=O)C2CCCN(C(=O)/C=C/c3ccccn3)C2)cc1C (configuration not stated)	i	nt	nt	nt	14.1µM
Cc1occc1-c1nnc(SCC(=O)c2ccc(F)cc2)o1	i	?	i	?	32µM
COc1ccccc1C(=O)Nc1cc2c(cc1N1CCOCC1)n(C)c(=O)n2C	nt	nt	i	nt	nt
N[C@](CC1c2ccccc2Oc2ccccc21)(C(=O)O)[C@@H]1C[C@@H]1C(=O)O	i	nt	i	i	i
Cc1ccc(CN2CCc3c(OCC(=O)Nc4cc(C)ccc4C)cccc3C2=O)cc1	i	i	nt	i	?
CN(c1ccc(C(=O)N2CCCCC2)cc1)S(C)(=O)=O	i	i	i	10µM	i
CCOc1ccc2nc(N3CCC(C(=O)N4CCN(C(=O)c5ccco5)CC4)CC3)sc2c1	i	i	i	i	16µM
CC(=O)Nc1ccc(N(C(=O)Cn2nnc3ccccc32)C(C(=O)NC2CCCC2)c2ccc(O)c(O)c2)cc1 (configuration not stated)	i	nt	nt	nt	i
O=[N+]([O-])c1ccccc1Oc1ncccc1[N+](=O)[O-]	i	nt	nt	nt	?
SMILES	IMPase Li cell	PNC assembly inh	IMPase inh	HPGD inh	ALDH1A1 block
CS(=O)(=O)N(CC(=O)Nc1cccnc1)c1ccc2c(c1)OCO2	i	i	i	i	i
CCOC(=O)c1[nH]c2ccccc2c1N=CN(CC)CC	i	i	i	i	i
COc1cccc(CC2(CO)CCCN(Cc3[nH]c4ccc(C)cc4c3C)C2)c1 (configuration not stated)	nt	nt	nt	nt	22µM
Cc1ccc(-n2c(C)cc(C(=S)N3CCOCC3)c2C)cc1C	i	i	i	5µM	28µM
CO[C@@H]1/C=C\O[C@]2(C)Oc3c(C)c(O)c4c(O)c(c(CN5CCN(C)CC5)c(O)c4c3C2=O)NC(=O)/C(C)=C\C=C[C@@H](C)[C@@H](O)[C@H](C)[C@@H](O)C(C)[C@H](OC(C)=O)[C@@H]1C (some centres not stated)	i	nt	nt	i	i[13.5 µM]
CC1(C)Cc2nc3oc4c(=S)nc[nH]c4c3cc2CO1	?	i	?	28.2µM	3.16µM
CCOC(=O)CCN1C(=O)[C@H]2[C@H]3[C@H](O)[C@H](O)C/C(=N/NC(=O)OCc4ccccc4)[C@H]3CC[C@@H]2C1=O	nt	nt	nt	nt	i[13.5 µM]
